L3MBTL1 block: qHTS Assay for the Inhibitors of L3MBTL1. Potency, µM (top dose mostly 57.1 µM), inactives show at the highest dose activity, negative = inhibition, actives largely listed as inhibitors. AID 485360, 2010. 230,000 tested, 0.66% active. Lethal(3)malignant brain tumor-like protein 1 (Homo sapiens), Q9Y468. AlphaScreen L3MBTL1–H3K9me1 peptide binding; also: % is scaled to controls: 0 for no effect and ±100 for the full control effect; nearly all actives have a fitted effect of over 60% in size
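Displacement of a biotinylated histone H3(1-15) peptide monomethylated at Lys9 (75 nM) from L3MBTL1 (50 nM) was measured by AlphaScreen after a 30 min room-temperature compound incubation; cefsulodin titration served as intraplate control.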
JMJD2A Tudor inh: qHTS Assay for Inhibitors of JMJD2A-Tudor Domain | Lysine-specific demethylase 4A (Homo sapiens), O75164 | AlphaScreen JMJD2A-Tudor / H3K4me3 peptide binding | Potency, µM (top dose mostly 114 µM), for the others: at the highest dose activity change, negative = inhibition, usual class: inhibitors | 390,000 tested, 4.4% active; also: % is scaled to controls: 0 for no effect and ±100 for the full control effect; nearly all actives have a fitted effect of over 50% in size
VDR inh: Inhibitors of the vitamin D receptor (VDR): qHTS | Vitamin D3 receptor (Homo sapiens), P11473 | VDR-SRC2-3 peptide fluorescence polarization, 2 h | Potency, µM, for the others: max response, negative = inhibition, most hits filed as inhibitors | 400,000 tested, 0.93% active; also: % is scaled to controls: 0 for no effect and ±100 for the full control effect
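Fluorescence polarization assay of small-molecule disruption of VDR binding to coregulator peptide SRC2-3. Compounds and controls pin-transferred, then read after 2 h incubation at ambient room temperature.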
PLK1 PBD block: qHTS for Inhibitors of PLK1-PDB (polo-like kinase 1 - polo-box domain): Primary Screen | Serine/threonine-protein kinase PLK1 (Homo sapiens), P53350 | Plk1 PBD binding of FITC phosphopeptide, fluorescence polarization | Potency, µM, without a hit: max response, negative = inhibition, actives largely listed as inhibitors | 360,000 tested, 2.8% active; also: series mostly up to about 57 µM; % is scaled to controls: 0 for no effect and ±100 for the full control effect; nearly all actives have a fitted effect of over 65% in size
HP1b chromo inh: HTS for Inhibitors of HP1-beta Chromodomain Interactions with Methylated Histone Tails; AlphaScreen HP1-beta / biotin-H3K9me3 peptide binding; Potency, µM (titrated, usually from 114 µM), for inactives: at the highest dose activity change, negative = inhibition, hits mostly inhibitors; 390,000 tested, 0.56% active; AID 540317, 2011; also: nearly all actives have a fitted effect of over 70% in size
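HP1-beta protein (50 nM final) preincubated 30 min at room temperature with biotinylated H3(1-18)K9me3 peptide (50 nM) in PBS pH 7.4, 0.01% Tween-20, then compound added for 30 min. AlphaScreen streptavidin donor/nickel chelate acceptor beads (10 ug/mL final), 30 min dark, luminescence read.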
BAZ2B inh: qHTS Assay for Inhibitors of BAZ2B. AlphaScreen BAZ2B-H3K14Ac peptide displacement. Potency, µM (series often up to 114 µM), for the others: at the top dose activity change, negative = inhibition, hits mostly inhibitors. 360,000 tested, 4.4% active. AID 504333, 2011; also: % is scaled to controls: 0 for no effect and ±100 for the full control effect; nearly all actives have a fitted effect of over 60% in size
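AlphaScreen luminescence quantifies BAZ2B engagement of H3K14Ac peptide; the protein and biotinylated peptide are both at 50 nM final, buffer PBS pH 7.4 with 0.01% Tween-20, all steps at room temperature.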
An asterisk follows results filed as active; ? = inconclusive; · = no result shown; [ ] = dose if it differs, or a comment. This is a sample that favours compounds with a hit; in the whole collection about 6.9% have one here. Calls follow the shape of the dose curve; as a rule, active = well fitted curve in the direction sought with a large enough effect; inconclusive = small, poorly fitted or top-dose-only effect, or another doubt; inactive = no such curve, though single readings can be large; an effect the other way counts as inactive or inconclusive. Potency is read from the fitted curve at half-maximal effect.

SMILES | L3MBTL1 block | JMJD2A Tudor inh | VDR inh | PLK1 PBD block | HP1b chromo inh | BAZ2B inh
CCCCOc1ccc(C(=O)NCC(=O)N2CC(C)OC(C)C2)cc1 (stereo not drawn) | 3% | -2% | -11% | 0% | 36% | 1%
O=C1CSc2ccc(C(=O)N3CCCCC3)cc2N1 | · | · | · | 15µM* | · | ·
Cc1ccc(NCCCn2cnc3c(OCc4ccccc4)ncnc32)cc1C | · | 50µM* | -5% | -4% | ? | ·
CCC(=O)N1CCc2cc(Br)cc(S(=O)(=O)N3CCCC(C(=O)NC(C)(C)C)C3)c21 (stereo not drawn) | · | -9% | 4% | 7% | -20% | 5%
C=CCOc1ccccc1CN1CCCCCC1 | 1% | 1.4µM* | -13% | 2% | ? | ?
O=[N+]([O-])c1cc(S(=O)(=O)C(F)(F)F)ccc1Sc1nc2ccccc2[nH]1 | · | ? | ? | ? | -23% | ?
CC(C)(C)c1ccc(C(=O)N/N=C/c2ccccn2)cc1 | · | -21% | 12% | 4% | 38% | 13%
CCN1CCN(C(=S)c2ccc(OC)cc2)CC1 | 0% | -25% | 0% | 9.5µM* | -14% | -2%
CCCCc1nnc(NC(=O)CSc2nc(O)c(Cc3ccccc3)c(=O)[nH]2)s1 | · | -22%[11.4 µM] | -3% | 27µM* | -4% | ·
CC1CCCN(c2nc3ccccc3nc2C(C#N)S(=O)(=O)c2ccccc2)C1 (stereo not drawn) | -6% | -17% | 7% | ? | 36% | ?
CCOC(=O)c1c(NC(=O)CSc2n[nH]c(-c3ccco3)n2)sc(C)c1C | -6%[11.4 µM] | -21% | -2% | -6% | 10% | ?
C=CCNC(=O)c1scc2c1CCCC2 | · | -17% | -1% | 0% | 28% | -1%
Cc1cc(C)nc(Nc2ccc(N3CCCC3)cc2)n1 | · | 35µM* | -19% | -5% | ? | 28µM*
CC(=O)Nc1ccc(OCc2cccc(-c3nc4ccccc4c(=O)n3Cc3ccco3)c2)cc1 | · | 56µM* | · | · | · | ·
CCOc1cc2c(C#N)c(N3CCOCC3)nc(N)c2c(N)n1 | -6% | -1% | 9% | -7% | 51% | 3%
CCN(CC)CC(O)CCCCCCCCC(=O)OC (stereo not drawn) | 51% | 5% | -5% | 6% | 17% | 7%
O=C(CN1C(=O)CCC1=O)Nc1nc(-c2ccc3ccccc3c2)cs1 | 30% | -7% | -18% | 1% | 19% | -16%
c1coc(-c2nn3c(Cn4nnc5ccccc54)nnc3s2)c1 | -1% | -31% | ? | 27µM* | -25% | 0%
C=CCOc1ccc(CNc2ccc(NC(=O)CC(C)C)cc2)cc1OC | -16% | ? | 11% | 3% | -1% | 50µM*
COc1ccc(CN(C)C[C@H]2OCCCC[C@@H](C)Oc3ccc(NS(C)(=O)=O)cc3C(=O)N([C@H](C)CO)C[C@@H]2C)cc1 | · | · | · | 1% | · | ·
O=C(CC1CCCCC1)N=C1SC2CS(=O)(=O)CC2N1c1ccccc1 (stereo not drawn) | · | -20% | -14% | 27µM* | 17% | 4%
CC(Sc1nc2ccccc2n1C)C(=O)Nc1ccc(N2CCOCC2)cc1 (stereo not drawn) | · | -23% | 3% | 8% | 20% | ?
COCCC(=O)N1CCC(Oc2ccc(C(=O)N3CCCCCC3)cc2)CC1 | · | ? | ? | 11µM* | 11% | 0%
CN1CCN(c2ncc3nc(-c4ccc(Cl)cc4)c(=O)n(Cc4cccs4)c3n2)CC1 | · | · | -9% | · | · | ·
